Data from PubChem BioAssay (EPA / NIEHS).
Inconclusive results are not listed. Activity calls are given as the source filed them. How the source made its calls: active means hit-call score of the fitted dose curve at least 0.9, where 1 is the maximum; inconclusive means response in the unintended direction; inactive means score below 0.9.

read-out: xenobiotic metabolism (CYP1A1), CYP1A1 (gene 1543); assay: CLD_CYP1A1_24hr: CellzDirect (CLD) Gene Expression Assay for xenobiotic metabolism (CYP1A1) at 24 hours (AID 2283673)
Description: CLD_24hr is a cell-based, multiplexed-readout assay that uses hepatocyte, a human liver primary cell, with measurements taken at 24 hours after chemical dosing in a 96-well plate.CLD_CYP1A1_24hr is one of 16 assay component(s) measured or calculated from the CLD_24hr assay. It is designed to make measurements of mRNA induction, a form of inducible reporter, as detected with chemiluminescence signals by Quantitative Nuclease Protection Assay (qNPA) technology.Data from the assay component CLD_CYP1A1_24hr was analyzed at the endpoint, CLD_CYP1A1_24hr, in the positive analysis fitting direction relative to DMSO as the negative control and baseline of activity. Using a type of inducible reporter, gain-of-signal activity can be used to understand changes in the reporter gene as they relate to the gene CYP1A1. Furthermore, this assay endpoint can be referred to as a primary readout. To generalize the intended target to other relatable targets, this assay endpoint is annotated to the cyp intended target family, where subfamily is xenobiotic metabolism.
Human hepatocyte cultures were treated daily for two consecutive days with fresh dosing solutions containing appropriate concentrations of the 320 ToxCast chemicals (chemical identities were blinded to CellzDirect and other ToxCast collaborators), vehicle control (0.2% DMSO), and positive control inducers as summarized in Table 1. Due to the large number of treatment groups and chemicals examined, the ToxCast chemicals were divided into two groups (spanning two independent cultures of hepatocytes from separate donor preparations (Hu778: ToxCast plates 1 and 2; Hu776: ToxCast plates 3 and 4). Each preparation of human hepatocyte cultures was treated with respective vehicle control, medium only control, set of six positive controls/reference chemicals for the five hepatic receptor pathways, and a subset of eight of the ToxCast chemicals (indoxacarb, pyrithiobac-sodium, norflurazon, cyhalofop-butyl, methomyl, thiram, acetochlor, and propiconazole). These replicate data, coupled with internal replicates designed within the blinded ToxCast chemical library, provided additional data to evaluate interindividual differences between hepatocyte preparations and their potential impact on chemical profiles.Cell morphology and integrity were evaluated using phase-contrast microscopy as an indicator of hepatocyte cell health (Tyson & Green, 1987). Cultures for each treatment group (i.e., media, vehicle [0.2% DMSO], positive control inducers [multiple concentrations], and the ToxCast chemicals [multiple concentrations]) were observed and cell morphology was assessed relative to vehicle control cultures at each harvest time point (0, 6, 24, or 48 h). […] Images were evaluated at the conclusion of the study to assess changes in cell integrity and account for the effects of chemical exposure on uncharacteristic changes in concentration-dependent gene expression profiles. The results from these determinations of apparent cytotoxicity were annotated (yes/no) alongside the corresponding qNPA data for reference.At the conclusion of each treatment period, hepatocyte cultures (96-well) were washed with 1 volume of HBSS, lysed by addition of 25 ul ArrayPlate lysis buffer (HTG, Tucson, AZ), and 70 ul/well of Denaturation Oil, denatured by incubation at 95C for 10 min, and frozen at approximately -70C until analysis by nuclease protection assay (qNPA) (Roberts et al., 2007). For qNPA analysis, cell lysates were thawed at 50C for approximately 30 min, qNPA probes were added, and samples were incubated at 95C for 10 min to begin the detection process by denaturing the target RNA, dissociating the duplexes and secondary structure hybridization. At the conclusion of the hybridization period, S1 nuclease reagent was added to each sample to digest all nonprotected nucleotides at 50C for 60-90 min. […]

**Q.** `COc1nc(C)nc(NC(=O)NS(=O)(=O)c2ccccc2OCCCl)n1` was tested. Which outcome did it give?
**A.** Its outcome is “inactive”.

**Q.** `CCCCOCCOCCOCc1cc2c(cc1CCC)OCO2` was tested. Which AC50 did it give?
**A.** The AC50 was 2.56 µM (active).

**Q.** For `COC(=O)c1ccccc1S(=O)(=O)NC(=O)Nc1nc(OC(F)F)cc(OC(F)F)n1`, which AC50 is on record?
**A.** Its AC50 is 0.0569 µM (active).

**Q.** How did the outcome turn out when `Oc1ccc(C(c2ccc(O)cc2)C(Cl)(Cl)Cl)cc1` was run?
**A.** The outcome was “inactive”.

**Q.** With `CCOC(=O)NCCOc1ccc(Oc2ccccc2)cc1` as the compound, how does the outcome read?
**A.** Its outcome is “inactive”.

**Q.** How did the AC50 turn out when `CCCN(CCC)c1c([N+](=O)[O-])cc(C(F)(F)F)c(N)c1[N+](=O)[O-]` was run?
**A.** Its AC50 is 3.83 µM (active).

**Q.** `COC(=O)c1ccccc1C(=O)O` was tested. Which AC50 did it give?
**A.** Its AC50 is 0.117 µM (active).

**Q.** Which AC50 does the source give for `c1ccc2[nH]c(-c3cscn3)nc2c1` here?
**A.** Its AC50 is 0.226 µM (active).

**Q.** Which outcome does the source give for `CCOC(=O)C(C)Oc1ccc(Oc2nc3ccc(Cl)cc3o2)cc1` (stereo unspecified) here?
**A.** Its outcome is “inactive”.

**Q.** For `CCCCOC(=O)[C@@H](C)Oc1ccc(Oc2ccc(C(F)(F)F)cn2)cc1`, which AC50 is on record?
**A.** The AC50 was 20 µM (active).

**Q.** For `COC(=O)c1ccc(I)cc1S(=O)(=O)NC(=O)Nc1nc(C)nc(OC)n1`, which outcome is on record?
**A.** The outcome was “inactive”.

**Q.** Which outcome does the source give for `Cc1nn(C)c(Oc2ccccc2)c1C=NOCc1ccc(C(=O)OC(C)(C)C)cc1` here?
**A.** Its outcome is “inactive”.

**Q.** How did the AC50 turn out when `CN(C)C(=O)Nc1ccc(Cl)c(Cl)c1` was run?
**A.** The AC50 was 4.24 µM (active).

**Q.** How did the outcome turn out when `O=C(O)C1(C(=O)Nc2ccc(Cl)cc2Cl)CC1` was run?
**A.** The outcome was “inactive”.

**Q.** For `CCCCCOC(=O)COc1cc(N2C(=O)C3=C(CCCC3)C2=O)c(F)cc1Cl`, which outcome is on record?
**A.** The outcome was “inactive”.

**Q.** For `S=C([S-])NCCNC(=S)[S-].[Mn+2]`, which outcome is on record?
**A.** The outcome was “inactive”.

**Q.** `CCNc1nc(N)nc(Cl)n1` was tested. Which outcome did it give?
**A.** Its outcome is “inactive”.

**Q.** For `COC(=O)c1cccc(C)c1S(=O)(=O)NC(=O)Nc1nc(OCC(F)(F)F)nc(N(C)C)n1`, which AC50 is on record?
**A.** Its AC50 is 5.36 µM (active).

**Q.** For `CC(C)(C)[C@@H](O)[C@@H](Cc1ccc(Cl)cc1)n1cncn1`, which AC50 is on record?
**A.** Its AC50 is 12.1 µM (active).

**Q.** With `CCOC(=O)COc1cc(-n2ncc(C(F)(F)F)c(C)c2=O)c(F)cc1Cl` as the compound, how does the outcome read?
**A.** The outcome was “inactive”.

**Q.** With `CSC(=O)c1cccc2nnsc12` as the compound, how does the AC50 read?
**A.** The AC50 was 20 µM (active).

**Q.** How did the outcome turn out when `CC1(C)C(C=C(Cl)Cl)C1C(=O)OCc1cccc(Oc2ccccc2)c1` (stereo unspecified) was run?
**A.** The outcome was “inactive”.

**Q.** For `c1ccc(Nc2ccccc2)cc1`, which outcome is on record?
**A.** The outcome was “inactive”.

**Q.** With `C=CCOC(Cn1ccnc1)c1ccc(Cl)cc1Cl` (stereo unspecified) as the compound, how does the AC50 read?
**A.** The AC50 was 1.07 µM (active).

**Q.** Which outcome does the source give for `COC(=O)c1ccc(CNS(C)(=O)=O)cc1S(=O)(=O)NC(=O)Nc1nc(OC)cc(OC)n1` here?
**A.** Its outcome is “inactive”.

**Q.** For `COC(=O)CSc1cc(N=c2sc(=O)n3n2CCCC3)c(F)cc1Cl`, which outcome is on record?
**A.** The outcome was “inactive”.

**Q.** How did the outcome turn out when `COC(=O)c1c(Cl)nn(C)c1S(=O)(=O)NC(=O)Nc1nc(OC)cc(OC)n1` was run?
**A.** The outcome was “inactive”.

**Q.** Which outcome does the source give for `CC(C)(c1ccc(O)cc1)c1ccc(O)cc1` here?
**A.** The outcome was “inactive”.

**Q.** Which outcome does the source give for `CCOC(=O)[C@H](C)Oc1ccc(Oc2nc3ccc(Cl)cc3o2)cc1` here?
**A.** The outcome was “inactive”.

**Q.** For `COc1c(Cl)ccc(Cl)c1C(=O)O`, which outcome is on record?
**A.** The outcome was “inactive”.

**Q.** Which AC50 does the source give for `O=C(Nc1ccc([N+](=O)[O-])cc1Cl)c1cc(Cl)ccc1O` here?
**A.** The AC50 was 7.01 µM (active).

**Q.** With `N#CSCSc1nc2ccccc2s1` as the compound, how does the AC50 read?
**A.** The AC50 was 4.74 µM (active).

**Q.** How did the outcome turn out when `CCCCCCC(C)OC(=O)COc1nc(F)c(Cl)c(N)c1Cl` (stereo unspecified) was run?
**A.** Its outcome is “inactive”.

**Q.** How did the AC50 turn out when `CCN(Cc1c(F)cccc1Cl)c1c([N+](=O)[O-])cc(C(F)(F)F)cc1[N+](=O)[O-]` was run?
**A.** The AC50 was 0.786 µM (active).

**Q.** `CCCCC(CC)CN1C(=O)C2C3C=CC(C3)C2C1=O` (stereo unspecified) was tested. Which AC50 did it give?
**A.** The AC50 was 20 µM (active).

**Q.** With `CCCN(CCC)C(=O)SCC` as the compound, how does the outcome read?
**A.** Its outcome is “inactive”.
